ChEMBL document CHEMBL5308504, “Tm Shift (DSF) assay results for EUbOPEN Chemogenomics Library” (2023)
Where “and” joins values, the source holds several entries; their conditions need not be identical. Identical values can stand only once.

Assays:
Details in all cases: Compound concentration 20.0 uM, Protein concentration 2.0 uM, Result type QC Liability
[1] = biological target: Tyrosine-protein kinase ABL1 (Homo sapiens) (UniProt P00519)
[2] = biological target: Cyclin-dependent kinase 2 (Homo sapiens) (UniProt P24941)
[3] = biological target: Casein kinase I isoform delta (Homo sapiens) (UniProt P48730)
Sequence of Casein kinase I isoform delta (Homo sapiens) (P48730 whole entry, looked up, canonical isoform): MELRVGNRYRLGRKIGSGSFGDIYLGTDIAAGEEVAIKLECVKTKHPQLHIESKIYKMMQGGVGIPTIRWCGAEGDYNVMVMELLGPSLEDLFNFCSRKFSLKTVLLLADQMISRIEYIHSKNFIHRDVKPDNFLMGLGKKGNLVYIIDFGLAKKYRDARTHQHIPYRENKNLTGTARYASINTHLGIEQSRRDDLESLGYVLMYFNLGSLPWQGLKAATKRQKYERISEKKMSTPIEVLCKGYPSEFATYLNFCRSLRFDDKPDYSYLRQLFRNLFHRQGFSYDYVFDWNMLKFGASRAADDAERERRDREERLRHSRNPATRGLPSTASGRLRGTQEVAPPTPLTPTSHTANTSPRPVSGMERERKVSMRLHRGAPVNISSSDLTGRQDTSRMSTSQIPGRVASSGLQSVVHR

[4] = biological target: Glycogen synthase kinase-3 beta (Homo sapiens) (UniProt P49841)
Sequence of Glycogen synthase kinase-3 beta (Homo sapiens) (P49841 whole entry, looked up): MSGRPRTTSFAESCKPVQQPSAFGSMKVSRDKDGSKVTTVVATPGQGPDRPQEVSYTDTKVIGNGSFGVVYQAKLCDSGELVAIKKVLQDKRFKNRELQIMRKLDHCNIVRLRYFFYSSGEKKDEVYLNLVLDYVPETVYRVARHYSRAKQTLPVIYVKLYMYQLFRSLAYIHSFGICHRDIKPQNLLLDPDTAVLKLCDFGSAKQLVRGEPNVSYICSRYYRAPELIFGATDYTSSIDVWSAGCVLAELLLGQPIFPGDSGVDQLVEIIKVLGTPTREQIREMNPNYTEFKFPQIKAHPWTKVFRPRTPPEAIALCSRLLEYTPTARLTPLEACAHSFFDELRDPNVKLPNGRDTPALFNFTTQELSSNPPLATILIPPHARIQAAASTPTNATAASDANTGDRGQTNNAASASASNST

[5] = biological target: Mitogen-activated protein kinase 1 (Homo sapiens) (UniProt P28482)
Sequence of Mitogen-activated protein kinase 1 (Homo sapiens) (P28482 whole entry): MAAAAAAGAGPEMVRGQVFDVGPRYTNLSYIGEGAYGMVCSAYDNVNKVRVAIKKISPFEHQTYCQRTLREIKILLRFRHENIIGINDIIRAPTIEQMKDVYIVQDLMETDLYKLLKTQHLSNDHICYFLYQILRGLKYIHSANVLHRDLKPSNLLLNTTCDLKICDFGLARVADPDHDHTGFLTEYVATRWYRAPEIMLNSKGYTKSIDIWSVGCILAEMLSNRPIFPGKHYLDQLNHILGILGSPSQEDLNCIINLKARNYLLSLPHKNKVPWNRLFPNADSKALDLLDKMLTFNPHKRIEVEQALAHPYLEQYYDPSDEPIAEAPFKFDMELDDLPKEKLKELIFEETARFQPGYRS

[6] = biological target: T1, Aurora kinase A (Homo sapiens) (UniProt O14965)
T1 sequence (whole entry): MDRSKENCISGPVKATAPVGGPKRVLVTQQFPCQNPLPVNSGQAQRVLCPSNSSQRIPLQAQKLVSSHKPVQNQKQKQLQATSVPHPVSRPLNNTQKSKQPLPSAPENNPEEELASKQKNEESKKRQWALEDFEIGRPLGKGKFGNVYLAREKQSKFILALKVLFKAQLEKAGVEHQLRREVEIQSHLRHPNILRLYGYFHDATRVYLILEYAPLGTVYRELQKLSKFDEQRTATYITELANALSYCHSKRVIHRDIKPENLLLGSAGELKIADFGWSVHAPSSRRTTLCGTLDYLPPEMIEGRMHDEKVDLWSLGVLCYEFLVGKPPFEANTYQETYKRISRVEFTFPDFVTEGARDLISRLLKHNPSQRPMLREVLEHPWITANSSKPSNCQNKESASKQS

Sequence of Tyrosine-protein kinase ABL1 (Homo sapiens) (P00519 whole entry): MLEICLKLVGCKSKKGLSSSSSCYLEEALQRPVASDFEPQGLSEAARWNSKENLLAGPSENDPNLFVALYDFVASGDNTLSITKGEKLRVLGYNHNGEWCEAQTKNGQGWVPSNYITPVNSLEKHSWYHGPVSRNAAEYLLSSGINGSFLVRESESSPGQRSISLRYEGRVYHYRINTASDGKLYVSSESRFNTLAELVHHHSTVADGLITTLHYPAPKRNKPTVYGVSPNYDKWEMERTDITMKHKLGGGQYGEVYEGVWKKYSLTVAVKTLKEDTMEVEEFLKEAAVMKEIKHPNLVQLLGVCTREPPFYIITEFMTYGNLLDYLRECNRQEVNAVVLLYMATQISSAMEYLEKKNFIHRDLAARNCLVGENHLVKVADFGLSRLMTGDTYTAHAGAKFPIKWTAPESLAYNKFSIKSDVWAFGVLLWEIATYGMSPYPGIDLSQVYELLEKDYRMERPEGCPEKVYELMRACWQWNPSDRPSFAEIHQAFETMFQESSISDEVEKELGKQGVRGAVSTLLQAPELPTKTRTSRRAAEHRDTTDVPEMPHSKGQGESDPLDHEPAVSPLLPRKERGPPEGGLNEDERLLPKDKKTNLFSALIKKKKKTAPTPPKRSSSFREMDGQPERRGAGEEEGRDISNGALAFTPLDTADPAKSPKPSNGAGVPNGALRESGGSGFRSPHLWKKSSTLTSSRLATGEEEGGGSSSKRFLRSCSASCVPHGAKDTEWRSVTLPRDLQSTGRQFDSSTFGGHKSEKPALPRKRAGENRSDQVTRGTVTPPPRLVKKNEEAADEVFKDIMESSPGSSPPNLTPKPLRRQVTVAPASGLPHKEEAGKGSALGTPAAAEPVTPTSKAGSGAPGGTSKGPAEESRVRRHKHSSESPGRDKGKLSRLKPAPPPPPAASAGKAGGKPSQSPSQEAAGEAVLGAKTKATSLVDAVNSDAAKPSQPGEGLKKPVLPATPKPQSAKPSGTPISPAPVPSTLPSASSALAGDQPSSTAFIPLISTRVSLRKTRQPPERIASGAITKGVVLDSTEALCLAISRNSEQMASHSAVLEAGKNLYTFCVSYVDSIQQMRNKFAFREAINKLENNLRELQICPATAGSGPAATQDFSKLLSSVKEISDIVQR

Structure (SMILES)	ΔTm [1]	ΔTm [2]	ΔTm [3]	ΔTm [4]	ΔTm [5]	ΔTm [6]
CNC(=O)c1cc(C(=O)N[C@H]2[C@@H]3COC[C@@H]32)cc2c1O[C@@H](CF)[C@@H]2c1ccccc1	-0.03 °C	0.5 °C	0.22 °C	-0.96 °C	0.58 °C	-0.12 °C
COc1cc2c(cc1CC=C(C)C)C(=O)C[C@@H](c1ccc(O)cc1)O2	0.53 °C	1.21 °C	1.23 °C	-0.03 °C	0.34 °C	-1.38 °C
Oc1c(-c2cccnc2)cnn1-c1ccccn1	-0.25 °C	0.31 °C	0.78 °C	-0.42 °C	0.36 °C	-0.05 °C
Cc1nc2c(cc1F)c(-c1nnc3c(n1)NC(=O)C3(C)C)nn2Cc1cccc(F)c1F	0.8 °C	0.74 °C	0.12 °C	-0.14 °C	0.44 °C	-0.06 °C
COC(=O)c1ccc2c(c1)NC(=O)/C2=C(\Nc1ccc(-c2nccn2C)cc1)c1ccccc1	3.43 °C	0.27 °C	-0.5 °C	1.96 °C	-6.31 °C	-1.46 °C
CCOCCn1cc(C(=O)Nc2ccc(-n3nc(-c4cccnc4)cc3C(F)(F)F)cn2)ccc1=O	0.3 °C	-1.4 °C	0.33 °C	-0.71 °C	-0.58 °C	0.16 °C
O=C1Nc2ccc(C(=O)c3ccco3)cc2C1=Cc1cc(Cl)c(O)c(Cl)c1	4.46 °C	0.67 °C	3.71 °C	5.93 °C	0.54 °C	5.03 °C
CCn1c(CNC(=O)c2nc(Cl)cnc2N)[n+](CC)c2ccc(C(=O)N(C)CCN(C)C)cc21	0.14 °C	0.44 °C	0.35 °C	-0.7 °C	0.33 °C	-0.18 °C
CCOC(=O)Nc1ccc2c(c1)N(C(=O)CN(CC)CC)c1ccccc1CC2	0.17 °C	0.57 °C	0.58 °C	-0.12 °C	0.19 °C	-1.06 °C
CCS(=O)(=O)c1cc2cc(C[C@@](O)(CC(C)(C)c3ccc(F)cc3C(N)=O)C(F)(F)F)[nH]c2cn1	-0.47 °C and 0.04 °C	0.64 °C and 0.86 °C	0.37 °C and 0.15 °C	-0.42 °C and -0.19 °C	-0.08 °C and 0.35 °C	-0.24 °C and 0.19 °C
CN1CCCN(C(=O)c2cccc(-c3ccc(/C=C4/C(=O)Nc5ccc(Cl)cc54)o3)c2)CC1	1.94 °C	2.38 °C	2.04 °C	5.85 °C	-0.12 °C	1.88 °C
CCc1ccccc1C(=O)Nc1n[nH]c2c(C)c(F)c(C3C(C#N)=C(C)N(C)C(C)=C3C#N)cc12	0.41 °C	1.35 °C	0.67 °C	8.17 °C	0.38 °C	5.56 °C
O=C(CCSCc1ccco1)NNC(=O)N1Cc2ccccc2Oc2ccc(Cl)cc21	0.44 °C	0.06 °C	-8.4 °C	-9.34 °C	0.1 °C	1.12 °C
Cn1cnc(Cn2ccc3ccc(CNCc4[nH]c5ccccc5c4[C@@H]4NC(=O)c5ccc(O)cc54)cc32)c1	0.7 °C	0.07 °C	0.29 °C	-0.16 °C	0.02 °C	0.7 °C
CC(C)N(C(=O)C1CCOCC1)c1cc(F)c(Oc2ncc(Cn3nccn3)cc2C(F)(F)F)cc1C(=O)O	-0.75 °C	0.2 °C	0.07 °C	-0.83 °C	-0.07 °C	-0.1 °C
CNC(=O)c1nnc(NC(=O)C2CC2)cc1Nc1cccc(-c2ncn(C)n2)c1OC	3.38 °C	0.57 °C	0.11 °C	5.87 °C	0.36 °C	0.41 °C
CNc1ncc2cc(-c3ccc(-c4cccc(C)n4)cc3Cl)c(=O)n(C[C@H]3OC[C@H](N)CO3)c2n1	5.88 °C	1.85 °C	1.07 °C	0.45 °C	-0.4 °C	8.51 °C
CC1(C)CCC(CN2CCN(c3ccc(C(=O)NS(=O)(=O)c4ccc(NCC5CCOCC5)c([N+](=O)[O-])c4)c(Oc4cnc5[nH]ccc5c4)c3)CC2)=C(c2ccc(Cl)cc2)C1	-0.27 °C	1.18 °C	-0.88 °C	-0.99 °C	0.48 °C	0.44 °C
Cc1nn(-c2nc3ccc(Cl)c(Cl)c3[nH]2)c(O)c1C1OC(=O)c2ccccc21 (stereo not given)	-0.04 °C	2.69 °C	-0.14 °C	0.53 °C	0.2 °C	0.71 °C
CNC(=O)c1c(F)cccc1Nc1nc(Nc2cc3c(cc2OC)CCN3C(=O)CN(C)C)nc2[nH]ccc12	-0.29 °C	0.06 °C	1.14 °C	-0.64 °C	1 °C	0.07 °C
CCS(=O)(=O)c1ccc(OC)c(Nc2ncc(-c3cccc(F)c3)o2)c1	2.1 °C	0.14 °C	-0.13 °C	-1.15 °C	0.11 °C	0.2 °C
CCOC(=O)/N=C(\N)c1ccc(OCc2cccc(COc3ccc(C(C)(C)c4ccc(OC(=O)OCC)cc4)cc3)c2)cc1	0.03 °C	-3.47 °C	-11.2 °C	-4.21 °C	-11.6 °C	-7.28 °C
CCCN1CCC(C#N)(NC(=O)[C@H](CC(C)(C)C)NC(=O)N2CCOCC2)CC1	-0.4 °C	1.07 °C	0.1 °C	-0.32 °C	-0.1 °C	-0.11 °C
CN(C)[C@H]1CCN(c2cc(C(F)(F)F)c(C#N)c(Nc3cccc(CCC(=O)O)c3)n2)C1	-0.06 °C	0.28 °C	0.14 °C	0.08 °C	0.58 °C	0.51 °C
CN1CCc2cc(Nc3ncc(C(F)(F)F)c(NCc4cc[nH]n4)n3)ccc2C1	5.79 °C	7.99 °C	2.14 °C	6.33 °C	1.88 °C	11.3 °C
